Measured values reported in PubChem BioAssay AID1508600 (Functional Genomics Laboratory (NCATS/FGL), 2020).
The whole screen tested about 53,000 sequences, of which about 3,700 (7%) were called active.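 Rule for the calls: active = gene knockdowns whose robust z-score for IL-1 alpha signal is at least 2 or at most -2, so actives lie on both sides; inactive = the rest.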 The full list was thinned out, with actives kept by preference.

Assay: Components of the Cytosolic LPS Sensing Pathway: Gene Identification via Genome-wide siRNA Screen
Settings: RAW264.7 macrophages, IL-1a HTRF, actives lie on both sides, screened at 100 nM (by protocol), cells primed 5 h with Pam3CSK4 first
Text: Non-canonical inflammasome activation by cytosolic LPS is a critical component of the host response to Gram-negative bacterial infection, however we lack a comprehensive understanding of the cellular processes that control this pathway. Here we describe a genome-wide siRNA screen to identify genes regulating the mouse macrophage IL-1 alpha response to cytosolic LPS.
RAW264.7 cells were maintained in complete DMEM media, comprising DMEM with 4.5 g/L glucose, 10% FBS (Gemini Bio-Products, West Sacramento, CA), 2 mM Glutamine (Lonza) and 20 mM HEPES (Lonza), hereafter complete DMEM.
The RNAi screen was conducted in 384-well format using the Ambion Silencer Mouse Genome siRNA Library (#4391425), which consists of three unique, nonoverlapping, nonpooled siRNAs for each of 17,000 gene targets. siRNA reagents ([…]) were stamped into 384-well white flat-bottom microplates (Corning, 3570) using a Velocity11 VPrep liquid handling system (Agilent) integrated into a BioCel robotic platform (Agilent) in columns 1-22, leaving columns 23-24 empty for negative (Ambion, Negative control #1) and positive (mouse Casp4) controls, respectively. The median value of each plate's negative control column was used to normalize sample wells, and the positive control was used to assess transfection efficiency and assay performance.
Lipofectamine RNAiMAX Transfection Reagent ([…]; Invitrogen) was added in […] serum-free, antibiotic-free media to plate wells using a Thermo Scientific Matrix WellMate and Microplate Stacker. Plates were incubated for 45 min at room temperature to allow for the sufficient formation of siRNA-lipid complexes. Cells were seeded at a density of 1x10^4 cells per well in 20 microL media containing 20% (vol/vol) FBS without antibiotics. The final concentration of siRNA in each well was 100 nM. Cells were cultured for 48h at 37 degrees C in 5% CO2 before addition of […] of TLR ligand Pam3CSK4 for 5 hours. The medium was then removed, replaced with […] growth media and cell were transfected with […] of LipidA and TransIT-TKO (Mirus) for 24 hour. At the end of the LipidA treatment, […] of supernatant was transferred to a 384 Greiner Bio-one non-binding low volume plate and […] of IL-1a HTRF reagent (Cisbio, 62MIL1APEH) was added and incubated at room temperature overnight. The plates were read on an EnVision plate reader (PerkinElmer). Cell viability was measured by adding 20ul Cell Titer Glo to the original plate and running a luminescence read on the EnVision. The quantified IL-1a signal for each siRNA gene-targeted well was divided by the median of the negative control wells and multiplied by 100 to achieve a negative control normalized value for each well/siRNA. This normalized value was then used to generate a robust z-score by first taking the log of each value and then by subtracting the median and dividing by the […].

Sequence	z-score
GCAUUUCACCUGGAGCCUUTT against Zfp108	-1.11 (inactive)
GCUCUUCCGCACUUUCAUUTT against H2al1m	1.37 (inactive)
UAGGAGAUAUCUGCUACCGTT against Fbxw16	-2.53 (active)
CGGUAGCCAUAUUAAUAUCTT against Spink2	0.417 (inactive)
GGAAGUUUGAGUUUGAGCUTT against Fbxl21	1.79 (inactive)
GGAUGUCUAUUUUUGGUCATT against Esd	-0.819 (inactive)
CCAUCCCAUAUGUUCCGGUTT against Ptms	0.94 (inactive)
GCUGUUCUGCAAAACUGGATT against Rbpms	-1.36 (inactive)
GGUGCUACUCCAGAUUGACTT against Tbc1d13	0.63 (inactive)
GGUCUUCAAUUUCUUCAAATT against 4930430F08Rik	0.928 (inactive)
GGCUGUGAUUGGCAAUCUATT against 6430548M08Rik	-3.04 (active)
GCGGCUCCAUCAGAAAAUGTT against Htatip2	0.526 (inactive)
GCACGUCAGAAUCUCCAGATT against Pln	-0.669 (inactive)
GGCUGUAUGACUCAGCUCUTT against Olfr711	-0.912 (inactive)
GGUUCCUGGGAACCUAAGUTT against Med25	2.02 (active)
GGGCUGUUAUUUCAAGAAATT against Galnt13	-0.173 (inactive)
GCCGUUCUGCUAUCACAACTT against Scrn2	-0.531 (inactive)
GGACAUUUUAAUGUGCUCATT against Erlin2	0.0602 (inactive)
GGUAUAUCGCCUAAUCACUTT against Chd6	-0.885 (inactive)
GGUUCAAGAGGAGACUACUTT against BC005624	-0.127 (inactive)
GGUGAAAGACCACAAAUUCTT against Prkca	-0.824 (inactive)
CCUGUGUUUCAGUUUGGUATT against Clptm1l	0.549 (inactive)
GUGUGCUAUGAGCAAUGCCTT against Sprr2a1	-1.34 (inactive)

Sequence	z-score
GCUGAUAAACCACUUGUGATT against Olfr1287	-0.804 (inactive)
GGAACAUCUUCAAAGAAGATT against Minar1	-0.963 (inactive)
GGAGAACAUAAAAAUGGUGTT against Stk39	-0.0786 (inactive)
CCAAAGAUACCAUUUUGCATT against Lypd8	0.599 (inactive)
CCUUACUCAAGAUCCUGCUTT against Olfr1243	-0.23 (inactive)
GGGAAGAACUUCAAGCUUGTT against Ptk2b	0.668 (inactive)
GGUCAACAGUUACAUCGAGTT against Vps33a	0.273 (inactive)
GGAAAUGACGACUACCAAGTT against Tspyl4	2.74 (active)
GGAGGUGAAAGGCAAAACUTT against Poldip2	-0.122 (inactive)
GGCCUCAGCUCACAACAAATT against Sf3b4	-1.71 (inactive)
CCUUGUAAGUGAGAUCCGATT against Olfr118	1.38 (inactive)
CGAACGAUUGAAGAUUUCUTT against Nat3	2.81 (active)
GGGAUACCAUCUUUAUGGCTT against Vwa3b	-0.041 (inactive)
GCUAUGAAGCAAUUGUGGATT against Fasn	-0.527 (inactive)
GGCUCUCUUCGGGAAUACUTT against Tmem234	1.22 (inactive)
GGCAUGAAUAUGCAUUUAGTT against Arrdc3	-3.65 (active)
CCCGUAACCAUUUACUGGUTT against Tyro3	0.85 (inactive)
CCGAAGUUCACCCUAAAGGTT against Lmna	-0.485 (inactive)
GCUACAUACCCAAAUACAUTT against Trpc4ap	2.1 (active)
GGAAAAUUGGACCAAUUUCTT against Ric3	-0.339 (inactive)
GGAUUUCCUUUUAAGACUUTT against Rab3il1	-0.71 (inactive)
GGCCUACCUUACCCUAAGATT against Adam32	0.513 (inactive)
GGCGAAUGCGCUUCUGAUATT against BC053393	2.29 (active)

Sequence	z-score
GGCUGUAUACCAAUAAAAATT against B4galt6	-0.855 (inactive)
GGUGGAAUGAGGAAACAACTT against Cck	-0.945 (inactive)
GGAUCCCAGUUCUGGGUAATT against Dok1	-0.0628 (inactive)
GCUCAAAUUGAGUCCUUAUTT against Ccdc122	-0.548 (inactive)
GGUAAGAGGAUCCAAGGUGTT against Fam131a	0.0909 (inactive)
CCAUACAAUAAGAGUGCUATT against Clec4a4	0.936 (inactive)
GCAAUGGAACUAUUAUUCATT against Cd28	2.48 (active)
GGAAAUUGGCACCAUUACUTT against St3gal1	2.14 (active)
GGAAAUCAUCUUUUCAGAUTT against Slc7a12	-0.443 (inactive)
GGACUUGAACAACUUACAATT against Plcb1	2.37 (active)
GGCAGGACACCAUAUGGUUTT against Tedc1	-2.16 (active)
GAUGCGGCUCCUUGGAAUUTT against Slc51b	2.38 (active)
GCCUCUGUCAAGUCUUGGATT against Ftl1	-2.17 (active)
GGAGAUAACAGAUCUGUUUTT against Fam114a2	-0.843 (inactive)
GGACCUUCUUCAAGAAAGUTT against Olfr430	0.0987 (inactive)
GGAUACAAAUCAGGUUCUCTT against Kansl2	0.0399 (inactive)
CCCUAAUUCUUAGGCCUUUTT against Bloc1s3	-0.242 (inactive)
GGCAGUAUCAAAGAAAUUGTT against Rps6ka3	3.43 (active)
GGUGGAUUUUGAAACUAUUTT against Pcdhb17	1.11 (inactive)
GCCUAGCAAUGACUGGGAUTT against Sdhaf2	-0.635 (inactive)
GGUGACCAGCAAGUCAUGCTT against Chrdl1	-0.663 (inactive)
GGCUGACAAGAGAUUUAAATT against 4930430F08Rik	-0.703 (inactive)
CCAUAAAUCACUCAGUUUGTT against Adad1	0.222 (inactive)
